Measurements taken from the supplement of paper PMC10981050.
“And” between values parts separate entries of the source, which are not always exact repeats. Equal entries are not always repeated. Structures can show the parent of a compound that is named as a salt.

Tests used:
Assay in all cases: cell viability relative to vehicle control; higher = less cytotoxic
Details in all cases: 10 µM
K562 = system: K562
How it was run: (§1)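 Four leukaemia lines, as CRISPR-edited mutant clones and isogenic wild-type clones, were tested against Selleck bioactive, kinase and epigenetic probe libraries after removal of identity-inconsistent compounds. Cells were exposed to a single 10 µM dose for 48 h, and CellTiter-Glo luminescence was then read. Viability was calculated relative to the on-plate vehicle control.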

MARIMO = system: MARIMO
How it was run: as §1

MOLM14 = system: MOLM14
How it was run: as §1

OCI-AML2 = system: OCI-AML2
How it was run: as §1

Structure (SMILES)	cell viability (K562; SRSF2 genotype: SRSF2 P95H/wt)	cell viability (K562; SRSF2 genotype: SRSF2 wt/wt) [%]	cell viability (MARIMO; SRSF2 genotype: SRSF2 P95H/wt) [%]	cell viability (MARIMO; SRSF2 genotype: SRSF2 wt/wt) [%]	cell viability (MOLM14; SRSF2 genotype: SRSF2 P95H/wt) [%]	cell viability (MOLM14; SRSF2 genotype: SRSF2 wt/wt) [%]	cell viability (OCI-AML2; SRSF2 genotype: P95H/wt) [%]	cell viability (OCI-AML2; SRSF2 genotype: wt/wt) [%]
CC(=O)O/N=C1\C(=O)N(Cc2cc(Cl)ccc2Cl)c2ccc(Cl)cc21	92% and 94.5%	85.1	15.6	91.5	30.4	90.7	1.27	9.59
COc1cc(-c2oc3cc(O)cc(O)c3c(=O)c2OC2OC(COC3OC(C)C(O)C(O)C3O)C(O)C(O)C2OC2OC(C)C(O)C(O)C2O)ccc1O (stereo not drawn) [Typhaneoside]	103%	98.7	93.9	106	98.5	106	110	105
O=S(=O)(O)c1cc(O)ccc1O [Calcium Dobesilate]	104% and 94.7%	103	103	110	98.4	103	104	103
Nc1ccn([C@@H]2O[C@H](CO)[C@@H](O)[C@H]2O)c(=O)n1 [Cytidine]	101% and 86.3%	84.4	82.5	89.9	81	89.2	82.5	86.6
CCN(CC)CCNC(=O)c1c(C)[nH]c(/C=C2\C(=O)Nc3ccc(-c4csc(-c5ccccc5)n4)cc32)c1C [Amcasertib (BBI503)]	0.84% and 1.26%	0.76	66.4	43.4	4.21	8.87	4.03	26
N#Cc1cccc(-c2c[nH]c3ncnc(N4CCOCC4)c23)c1	102% and 106%	102	81.9	92.8	96.8	103	109	106
O=C(O)C(=O)O [Oxalic acid]	99% and 94.9%	90	95.8	94.5	95.2	94.3	99.2	99.6
COc1cccc(CCc2ccccc2OCC(CN(C)C)OC(=O)CCC(=O)O)c1 (stereo not drawn) [Sarpogrelate hydrochloride]	90.3% and 96%	92.4	84.3	89.3	88.1	102	96.9	100
CCOc1cc(C=O)ccc1OC(C)=O [Ethyl vanillin acetate]	103% and 99.2%	102	105	108	96.4	98.5	98	108
COCCNC(=O)Nc1ccc2nc(-c3cccs3)c(-c3cccs3)nc2c1 [ACSS2 inhibitor]	82.9% and 79.4%	84.3	85.1	97.7	89.1	94.8	91.5	95.1
Oc1ccc(-c2c(-c3ccccc3)nn3c(C(F)(F)F)cc(C(F)(F)F)nc23)cc1	87.4% and 87.6%	83	85.7	93.3	75.9	86.1	92	103
Nc1cc[nH]c(=O)n1 [Cytosine]	102% and 93.8%	99.5	102	110	107	104	102	107
CCN(CC)CC#CCOC(=O)C(O)(c1ccccc1)C1CCCCC1 (stereo not drawn) [Oxybutynin chloride]	94.9% and 97.5%	88.6	79.8	96	83	101	80.8	91.8
CC(C)C(C(=O)O)N1C(=O)C(=Cc2ccc(Br)cc2)SC1=S (stereo not drawn)	105%	102	98.4	105	100	100	102	109
CC1OC2OC3C(OCC(O)C3O)OC(=O)C34CCC(C)(C)CC3C3=CCC5C6(C)CC(O)C(OC7OC(CO)C(O)C(O)C7OC7OCC(OC(=O)CC(C)(O)CC(=O)OC1C(OC1OCC(O)C(O)C1O)C2O)C(O)C7O)C(C)(CO)C6CCC5(C)C3(C)CC4O (stereo not drawn) [Tubeimoside II]	23.1% and 15.2%	16.7	46.2	70.6	51.2	86.1	28.5	38.4
CS(=O)(=O)OCCCCOS(C)(=O)=O [Busulfan (Myleran, Busulfex)]	103% and 108%	98.6	99.6	107	102	106	88.6	102
CCCCCCCCC(=O)O [Nonanoic acid]	98.3% and 102%	102	108	106	98.4	102	107	97
COc1cc2oc(-c3ccc(O)cc3)cc(=O)c2c(O)c1[C@@H]1O[C@H](CO)[C@@H](O)[C@H](O)[C@H]1O[C@@H]1O[C@H](CO)[C@@H](O)[C@H](O)[C@H]1O [Spinosin]	106%	104	106	101	106	104	99.2	100
O=[N+]([O-])c1ccc(Nc2nc(N3CCOCC3)nc(N3CCOCC3)n2)cc1	99% and 99.5%	95.7	95.7	95.8	112	99.8	107	116
CC1(C)CCC(C)(C)c2cc(NC(=O)c3ccc(C(=O)O)cc3)ccc21 [Tamibarotene]	94.1% and 91.6%	90.8	93.1	99.2	88.8	98.3	37.4	61.5
CCc1c(C(=O)NCCc2ccc(N3CCCCC3)cc2)[nH]c2ccc(Cl)cc12	107% and 104%	111	106	108	85.4	102	112	107

Structure (SMILES)	cell viability (K562; SRSF2 genotype: SRSF2 P95H/wt)	cell viability (K562; SRSF2 genotype: SRSF2 wt/wt) [%]	cell viability (MARIMO; SRSF2 genotype: SRSF2 P95H/wt) [%]	cell viability (MARIMO; SRSF2 genotype: SRSF2 wt/wt) [%]	cell viability (MOLM14; SRSF2 genotype: SRSF2 P95H/wt) [%]	cell viability (MOLM14; SRSF2 genotype: SRSF2 wt/wt) [%]	cell viability (OCI-AML2; SRSF2 genotype: P95H/wt) [%]	cell viability (OCI-AML2; SRSF2 genotype: wt/wt) [%]
CC(=O)OC(C)C(C)C(=O)OCC12C3CC(C)(C)[C@H](O[C@@H]1C[C@]1(C)C3=CCC3C4(C)CCC(O[C@@H]5O[C@H](C(=O)O)[C@@H](O[C@H]6O[C@H](CO)[C@@H](O)[C@H](O)[C@H]6O)[C@H](O)[C@H]5O[C@@H]5OC[C@@H](O)[C@H](O)[C@H]5O)[C@](C)(CO)C4CCC31C)C2O (stereo partly drawn) [Sodium Aescinate]	90.7% and 98.9%	93.9	95.5	96.8	89.4	92.3	88.5	93.2
O=C(CCCCCCC(=O)N/N=C/c1ccc(N(c2ccccc2)c2ccccc2)cc1)NO	38.5% and 60.9%	54.6	65.8	18.7	1.58	1.31	0.64	1.98
NC1(c2ccc(-c3nc4ccn5c(=O)[nH]nc5c4cc3-c3ccccc3)cc2)CCC1 [MK-2206 dihydrochloride]	38.7% and 32.2%	48.4	51.4	53.3	14.7	22.9	5.42	27.8
O=c1c(O)c(-c2ccc(O)c(O)c2)oc2cc(O)cc(O)c12 [Quercetin dihydrate (Sophoretin)]	107% and 99.5%	92.6	98.4	98	100	99.6	97.4	96.5
CCCCC(CC)COC(=O)C=Cc1ccc(OC)cc1 (stereo not drawn) [Octinoxate]	106% and 102%	103	96.9	109	99.5	108	90.2	93.4
CCOc1cc(C(=O)N2CCC(N3CCN(C)CC3)CC2)ccc1Nc1ncc2c(n1)N(C1CCCC1)c1ccccc1C(=O)N2C	10.3% and 7.13%	15.2	35.2	35.2	0.3	0.37	2.24	10.6
Cc1nnc(C(=O)NC(C)(C)c2nc(C(=O)NCc3ccc(F)cc3)c(O)c(=O)n2C)o1 [Raltegravir (MK-0518)]	101% and 94.3%	94.6	95.8	103	98.1	93.5	95.4	98
COC(=O)Nc1nc2cc(C(=O)c3cccs3)ccc2[nH]1 [Nocodazole]	12.2% and 32.6%	34.7	7.65	8.94	1.15	3.4	5.25	7.85
Cc1cn([C@H]2O[C@@H](CO)[C@H](O)[C@H]2F)c(=O)[nH]c1=O [Clevudine (Levovir)]	91.2% and 95.1%	99.5	91.2	92.2	101	97.9	99.6	88.1
CC1(C)S[C@@H]2[C@H](NC(=O)[C@H](N)c3ccc(O)cc3)C(=O)N2[C@H]1C(=O)O [Amoxicillin sodium (Amox)]	99.4% and 102%	105	105	109	96	103	105	93.4
CCCNS(=O)(=O)Nc1ncnc(OCCOc2ncc(Br)cn2)c1-c1ccc(Br)cc1 [Macitentan]	104% and 105%	96.8	100	118	103	110	102	110
CC1OC(OC2CCC3(C)C(CCC4(C)C3C=CC3=C5CC(C)(C)CCC5(CO)C(O)CC34C)C2(C)CO)C(O)C(OC2OC(CO)C(O)C(O)C2O)C1O (stereo not drawn) [Saikosaponin B2]	93.5% and 88.7%	86.8	91.5	106	96.3	95.1	93.9	100
Nc1nc2c(ncn2COCCO)c(=O)[nH]1 [Acyclovir (Aciclovir)]	98% and 101%	95.1	99.2	98.3	103	99.1	105	102
COc1ccccc1N1CCN(CCN(C(=O)C2CCCCC2)c2ccccn2)CC1	76.7% and 78.4%	77.3	67.8	73	75.4	77.3	74.9	66.3
O=C(O)CSc1cc(NS(=O)(=O)c2ccc(Br)cc2)c2ccccc2c1O	86.4% and 79.9%	94.8	95.5	94.5	73.9	89.3	97.9	107
Cc1ccc(S(=O)(=O)Nc2nc3ccccc3nc2Nc2ccc3nsnc3c2)cc1 [XL147 analogue]	95.3% and 101%	105	97.6	104	99.2	98.7	101	94.5
Cc1ccc(N(CC2=NCCN2)c2cccc(O)c2)cc1 [Phentolamine Mesylate]	93% and 101%	92.5	90.3	95.2	102	103	102	86.7
CC(C)n1nccc1-c1ncccc1COc1cccc(O)c1C=O [Voxelotor(GBT440, GTx011)]	97.7% and 98.4%	91.8	104	103	85.8	94	99.7	98.3
CNC[C@@H](O)c1ccc(O)c(O)c1 [L-Adrenaline (Epinephrine)]	101% and 90%	96.3	104	101	87.9	99.3	115	104
CN[C@@H](C)C(=O)N[C@H](C(=O)N1CCC[C@H]1c1nc(C(=O)c2ccc(F)cc2)cs1)C1CCCCC1	84.3% and 92.2%	89.4	70.1	82.2	58.3	82.3	75.8	90.5
